# Paper PMC7862700, “An all-to-all approach to the identification of sequence-specific readers for epigenetic DNA modifications on cytosine”
# What was measured:
# Test in all cases: DAPPL (digital affinity profiling via proximity ligation, sequencing); 10 mM Tris-HCl pH 7.5, 50 mM NaCl, 1 mM DTT, 4% glycerol, room temperature, 30 min; GST-TFs on glutathione beads, 16-mer random dsDNA library, 0.1% formaldehyde crosslink after washing; high values mean tight binding
# FEV = biological target: T1, FEV (Homo sapiens, UniProt Q99581 1-238); conditions: protein: recombinant; tags: N-terminal GST; dsDNA, one strand shown
# T1 sequence: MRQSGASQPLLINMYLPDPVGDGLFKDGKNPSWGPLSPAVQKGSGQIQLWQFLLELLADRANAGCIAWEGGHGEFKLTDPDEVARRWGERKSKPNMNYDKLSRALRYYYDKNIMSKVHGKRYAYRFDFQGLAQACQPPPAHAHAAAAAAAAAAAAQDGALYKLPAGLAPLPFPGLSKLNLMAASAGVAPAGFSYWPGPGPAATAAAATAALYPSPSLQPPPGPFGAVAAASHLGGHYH
# Procedure, shortened: (§1)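 Human transcription factors fused to GST were expressed in yeast, captured on glutathione beads, given DNA barcodes and pooled with a GST-only negative control. Pools were incubated with 200 nmole of a 16-mer random double-stranded DNA library in Tris/NaCl/DTT/glycerol buffer at room temperature for 30 min. They were then washed, crosslinked with 0.1% formaldehyde, proximity-ligated (BsaI/T4 ligase, 1 h, 37 °C), PCR-amplified and sequenced on an Illumina NextSeq500. Binding signal is each 6-mer's read frequency for a factor divided by its frequency for the GST control.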
# ETV5 = ETV5 (Homo sapiens, UniProt P41161 1-510); conditions: protein: recombinant; tags: N-terminal GST; dsDNA, one strand shown
# Sequence of ETV5 (P41161 whole entry): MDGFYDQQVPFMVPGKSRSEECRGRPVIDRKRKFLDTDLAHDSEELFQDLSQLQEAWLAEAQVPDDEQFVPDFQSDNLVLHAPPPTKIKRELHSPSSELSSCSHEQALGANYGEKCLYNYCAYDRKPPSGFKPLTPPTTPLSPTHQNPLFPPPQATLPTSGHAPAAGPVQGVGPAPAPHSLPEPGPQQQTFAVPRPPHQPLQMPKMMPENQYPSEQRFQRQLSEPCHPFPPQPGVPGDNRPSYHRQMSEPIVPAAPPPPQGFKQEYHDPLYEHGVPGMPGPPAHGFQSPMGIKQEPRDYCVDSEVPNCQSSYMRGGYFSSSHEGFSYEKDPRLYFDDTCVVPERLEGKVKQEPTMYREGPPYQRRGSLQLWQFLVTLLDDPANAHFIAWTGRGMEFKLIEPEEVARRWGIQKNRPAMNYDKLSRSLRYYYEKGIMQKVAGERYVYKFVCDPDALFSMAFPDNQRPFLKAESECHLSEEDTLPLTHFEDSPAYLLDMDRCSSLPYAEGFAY
# Procedure, shortened: as §1
# HSF1 = HSF1 (Homo sapiens, UniProt Q00613 1-529); conditions: protein: recombinant; tags: N-terminal GST; chain copies: 3; dsDNA, one strand shown
# Sequence of HSF1 (Q00613 whole entry): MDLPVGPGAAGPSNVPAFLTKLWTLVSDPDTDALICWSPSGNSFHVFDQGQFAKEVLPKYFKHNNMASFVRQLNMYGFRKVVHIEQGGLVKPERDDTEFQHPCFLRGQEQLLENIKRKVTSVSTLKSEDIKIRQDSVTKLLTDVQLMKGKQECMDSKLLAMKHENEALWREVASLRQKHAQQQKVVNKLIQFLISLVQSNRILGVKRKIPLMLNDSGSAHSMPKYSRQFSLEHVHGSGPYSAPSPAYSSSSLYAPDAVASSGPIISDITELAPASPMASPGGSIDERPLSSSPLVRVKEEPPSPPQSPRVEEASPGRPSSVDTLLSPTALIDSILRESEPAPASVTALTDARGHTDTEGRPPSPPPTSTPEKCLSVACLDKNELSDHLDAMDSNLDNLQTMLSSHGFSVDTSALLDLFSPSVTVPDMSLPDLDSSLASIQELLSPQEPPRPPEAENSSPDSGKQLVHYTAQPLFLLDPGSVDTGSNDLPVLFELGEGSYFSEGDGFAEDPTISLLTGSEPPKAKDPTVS
# Procedure, shortened: as §1
# SPIC = biological target: T2, SPIC (Homo sapiens, UniProt Q8N5J4 1-248); conditions: protein: recombinant; tags: N-terminal GST; dsDNA, one strand shown
# T2 sequence: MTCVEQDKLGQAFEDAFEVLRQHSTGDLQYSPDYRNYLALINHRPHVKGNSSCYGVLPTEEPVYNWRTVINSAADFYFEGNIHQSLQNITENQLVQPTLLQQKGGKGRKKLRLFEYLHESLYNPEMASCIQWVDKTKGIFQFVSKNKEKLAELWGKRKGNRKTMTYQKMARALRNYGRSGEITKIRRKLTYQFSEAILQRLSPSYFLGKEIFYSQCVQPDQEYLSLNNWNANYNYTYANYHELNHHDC
# Procedure, shortened: as §1
# ELF4 = ELF4 (Homo sapiens, UniProt Q99607 1-663); conditions: protein: recombinant; tags: N-terminal GST; dsDNA, one strand shown
# Sequence of ELF4 (Q99607 whole entry): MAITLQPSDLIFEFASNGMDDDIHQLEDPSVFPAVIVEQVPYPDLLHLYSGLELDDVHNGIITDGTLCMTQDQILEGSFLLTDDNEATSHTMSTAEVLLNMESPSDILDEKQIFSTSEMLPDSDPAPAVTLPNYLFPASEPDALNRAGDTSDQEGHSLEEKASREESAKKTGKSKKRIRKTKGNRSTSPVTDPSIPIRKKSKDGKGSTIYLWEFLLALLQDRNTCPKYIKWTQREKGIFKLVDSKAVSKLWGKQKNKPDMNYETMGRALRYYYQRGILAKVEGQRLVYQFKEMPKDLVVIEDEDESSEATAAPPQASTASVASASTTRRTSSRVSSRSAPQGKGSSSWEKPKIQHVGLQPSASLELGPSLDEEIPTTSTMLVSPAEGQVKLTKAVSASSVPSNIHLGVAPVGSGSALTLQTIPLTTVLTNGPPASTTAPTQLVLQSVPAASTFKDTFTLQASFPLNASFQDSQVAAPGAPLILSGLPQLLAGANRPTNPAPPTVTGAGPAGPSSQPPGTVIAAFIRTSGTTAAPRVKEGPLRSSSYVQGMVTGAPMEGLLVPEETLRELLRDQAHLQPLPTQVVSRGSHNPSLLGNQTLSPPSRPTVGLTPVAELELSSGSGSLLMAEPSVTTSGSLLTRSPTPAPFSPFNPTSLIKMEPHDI
# Procedure, shortened: as §1
# ELK4 = biological target: T3, ELK4 (Homo sapiens, UniProt P28324-2 1-405); conditions: protein: recombinant; tags: N-terminal GST; dsDNA, one strand shown
# T3 sequence: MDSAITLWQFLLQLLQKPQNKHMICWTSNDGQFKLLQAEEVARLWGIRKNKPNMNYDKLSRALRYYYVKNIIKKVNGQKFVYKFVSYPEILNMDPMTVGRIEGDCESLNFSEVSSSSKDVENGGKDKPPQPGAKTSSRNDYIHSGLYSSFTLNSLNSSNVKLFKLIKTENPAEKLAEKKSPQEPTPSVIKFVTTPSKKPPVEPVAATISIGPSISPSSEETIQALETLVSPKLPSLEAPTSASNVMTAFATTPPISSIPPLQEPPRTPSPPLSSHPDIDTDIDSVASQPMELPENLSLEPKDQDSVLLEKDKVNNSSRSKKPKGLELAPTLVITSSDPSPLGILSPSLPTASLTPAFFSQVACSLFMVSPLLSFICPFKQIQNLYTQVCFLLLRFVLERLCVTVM
# Procedure, shortened: as §1
# ETV2 = biological target: T4, ETV2 (Homo sapiens, UniProt O00321 1-342); conditions: protein: recombinant; tags: N-terminal GST; dsDNA, one strand shown
# T4 sequence: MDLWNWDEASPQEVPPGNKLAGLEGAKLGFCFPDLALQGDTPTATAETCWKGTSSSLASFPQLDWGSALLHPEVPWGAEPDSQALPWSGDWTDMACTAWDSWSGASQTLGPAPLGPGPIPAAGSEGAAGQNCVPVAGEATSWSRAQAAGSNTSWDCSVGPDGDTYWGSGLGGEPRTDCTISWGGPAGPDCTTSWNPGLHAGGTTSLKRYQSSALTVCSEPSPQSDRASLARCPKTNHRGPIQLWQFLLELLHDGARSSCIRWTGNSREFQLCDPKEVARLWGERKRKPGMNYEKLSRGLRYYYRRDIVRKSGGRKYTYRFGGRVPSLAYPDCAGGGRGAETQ
# Procedure, shortened: as §1
# ELF3 = biological target: T5, ELF3 (Homo sapiens, UniProt P78545 1-371); conditions: protein: recombinant; tags: N-terminal GST; dsDNA, one strand shown
# T5 sequence: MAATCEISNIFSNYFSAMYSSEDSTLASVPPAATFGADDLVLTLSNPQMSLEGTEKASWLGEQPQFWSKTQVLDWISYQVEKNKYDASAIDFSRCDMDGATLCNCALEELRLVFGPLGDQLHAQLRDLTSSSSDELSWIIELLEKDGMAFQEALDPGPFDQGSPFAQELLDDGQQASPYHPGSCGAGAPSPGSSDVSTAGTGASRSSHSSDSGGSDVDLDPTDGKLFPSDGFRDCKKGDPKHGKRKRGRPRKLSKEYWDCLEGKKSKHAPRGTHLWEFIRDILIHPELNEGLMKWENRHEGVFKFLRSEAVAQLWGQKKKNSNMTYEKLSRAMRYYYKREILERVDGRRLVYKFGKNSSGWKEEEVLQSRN
# Procedure, shortened: as §1
# CRX = CRX (Homo sapiens, UniProt O43186 1-299); conditions: protein: recombinant; tags: N-terminal GST; dsDNA, one strand shown
# Sequence of CRX (O43186 whole entry): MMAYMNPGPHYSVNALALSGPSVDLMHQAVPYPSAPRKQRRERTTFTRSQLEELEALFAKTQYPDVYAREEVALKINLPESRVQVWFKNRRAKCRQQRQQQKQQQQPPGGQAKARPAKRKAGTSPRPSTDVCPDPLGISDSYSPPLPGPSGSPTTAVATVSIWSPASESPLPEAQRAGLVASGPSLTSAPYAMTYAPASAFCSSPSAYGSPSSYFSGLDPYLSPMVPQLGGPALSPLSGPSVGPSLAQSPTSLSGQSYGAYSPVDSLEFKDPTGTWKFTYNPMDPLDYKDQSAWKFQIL
# Procedure, shortened: as §1
# ETV1 = ETV1 (Homo sapiens, UniProt P50549 1-477); conditions: protein: recombinant; tags: N-terminal GST; dsDNA, one strand shown
# Sequence of ETV1 (P50549 whole entry): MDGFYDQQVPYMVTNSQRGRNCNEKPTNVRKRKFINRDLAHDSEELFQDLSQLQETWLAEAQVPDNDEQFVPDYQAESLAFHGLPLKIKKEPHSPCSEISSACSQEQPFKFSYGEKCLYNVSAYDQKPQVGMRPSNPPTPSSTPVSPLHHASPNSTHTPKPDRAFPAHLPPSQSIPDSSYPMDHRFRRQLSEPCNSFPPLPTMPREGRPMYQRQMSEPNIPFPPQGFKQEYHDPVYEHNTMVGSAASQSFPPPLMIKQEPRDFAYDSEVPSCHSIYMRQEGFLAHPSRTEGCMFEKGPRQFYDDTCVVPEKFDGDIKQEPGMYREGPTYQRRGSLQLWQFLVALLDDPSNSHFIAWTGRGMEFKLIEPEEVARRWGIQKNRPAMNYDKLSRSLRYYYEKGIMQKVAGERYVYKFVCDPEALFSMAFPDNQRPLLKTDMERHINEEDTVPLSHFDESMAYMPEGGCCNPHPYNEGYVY
# Procedure, shortened: as §1
sequence,measurement,setting,value
ACTCCG,binding signal,FEV,"1.49 fold enrichment (6-mer frequency, TF over GST control)"
same,binding signal,ETV5,"1.44 fold enrichment (6-mer frequency, TF over GST control)"
same,binding signal,HSF1,"1.16 fold enrichment (6-mer frequency, TF over GST control)"
same,binding signal,SPIC,"1.35 fold enrichment (6-mer frequency, TF over GST control)"
same,binding signal,ELF4,"1.58 fold enrichment (6-mer frequency, TF over GST control)"
same,binding signal,ELK4,"1.4 fold enrichment (6-mer frequency, TF over GST control)"
same,binding signal,ETV2,"1.4 fold enrichment (6-mer frequency, TF over GST control)"
same,binding signal,ELF3,"1.33 fold enrichment (6-mer frequency, TF over GST control)"
same,binding signal,CRX,"1.04 fold enrichment (6-mer frequency, TF over GST control)"
same,binding signal,ETV1,"1.47 fold enrichment (6-mer frequency, TF over GST control)"
